Active and inactive are the calls of the source.
Experiments:
[1] = target: Albumin (Bos taurus) (UniProt P02769); assay: bovine serum albumin binders on microarray, profiling panel, artefact control for SMM control protein annotation, biochemical, small-molecule microarray, Alexa647 label, 635/667 nm fluorescence (AID 1118); settings: BSA-A647 binding, fluorescence 635 nm, higher = more signal;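 also: score merges 667 nm emission intensity and signal-to-noise per printed compound spot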
[2] = small-molecule microarray binders of probe aXIP, primary screen, biochemical, NeuroSMM set, 635/667 nm fluorescence (AID 1119); settings: higher = more signal, called active from +8 up or from −8 down;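 also: probe is the protein aXip251-270 applied at 1 µg/mL to compound-printed slides; binding of probe to printed compounds measured as 667 nm fluorescence plus signal to noise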
[3] = small-molecule binders of probe aNOTCH3, primary screen, biochemical, small-molecule microarray, 635/667 nm fluorescence (AID 1120); settings: higher = more signal;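 also: probe is a biotin-tagged antibody raised against NOTCH3 rather than NOTCH3 protein; score merges spot fluorescence near 667 nm with spot signal to noise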
[4] = small-molecule binders of probe aNOTCH2, primary screen, biochemical, small-molecule microarray, 635/667 nm fluorescence (AID 1121); settings: higher = more signal;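 also: score merges feature fluorescence read at 667 nm with its signal to noise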
[5] = target: Carbonic anhydrase 2 (Homo sapiens) (UniProt P00918); assay: CAII small-molecule binders, profiling panel, biochemical, small-molecule microarray, Alexa647-labelled CAII (AID 1122); settings: CAII-A647 binding fluorescence, higher = more signal
[6] = COS7 lysate on small-molecule microarray, probe aHis, 635 nm (AID 1123); settings: COS7 cell lysate, fluorescence, higher = more signal;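 also: z-score combines 667nm fluorescence intensity with signal-to-noise per printed compound spot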
[7] = compound binding in COS7 lysate, probe aLAP1, primary screen, cell lysate, small-molecule microarray (AID 1124); settings: probe aLAP1, fluorescence, higher = more signal;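 also: lysate comes from COS7 cells expressing LAP1 and is applied at 0.3 µg/mL; score merges spot fluorescence near 667 nm with signal-to-noise over triplicate slides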
[8] = test system: Sam68 (KHDRBS1); assay: Sam68 small-molecule binders, primary screen, biochemical, small-molecule microarray, 635 nm fluorescence (AID 1125); settings: small-molecule microarray binding, higher = more signal;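 also: score merges 667 nm channel intensity with signal to noise over triplicate slides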
[9] = test system: Chordin-like protein 2 (CHRDL2); assay: CHRDL2 small-molecule binders, primary screen, biochemical, small-molecule microarray, 635 nm fluorescence (AID 1126); settings: small-molecule microarray binding, fluorescence 635 nm; higher = more signal;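 also: printed compound slides probed with Chrdl2 protein at 4 µg/mL for 1 h at 4 C; score merges 667 nm emission intensity with signal to noise over three replicate slides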
[10] = target: Concanavalin-A (Canavalia ensiformis) (UniProt P02866); assay: ConA small-molecule binders, primary screen, artefact control for SMM control protein annotation, biochemical, small-molecule microarray, Alexa647 label, 635 nm (AID 1127); settings: ConA-A647 binding fluorescence, higher = more signal;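 also: z combines 667 nm emission intensity with signal-to-noise across three replicate slides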
Sequence of Concanavalin-A (Canavalia ensiformis) (P02866 whole entry, looked up): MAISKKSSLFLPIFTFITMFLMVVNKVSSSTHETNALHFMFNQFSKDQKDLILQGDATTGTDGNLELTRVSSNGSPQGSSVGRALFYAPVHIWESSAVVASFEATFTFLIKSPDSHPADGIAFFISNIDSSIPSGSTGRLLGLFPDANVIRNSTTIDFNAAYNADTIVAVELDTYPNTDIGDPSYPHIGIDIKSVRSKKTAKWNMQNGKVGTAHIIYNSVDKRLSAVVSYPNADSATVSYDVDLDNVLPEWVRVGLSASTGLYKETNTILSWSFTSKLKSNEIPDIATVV

Sequence of Albumin (Bos taurus) (P02769 whole entry, looked up): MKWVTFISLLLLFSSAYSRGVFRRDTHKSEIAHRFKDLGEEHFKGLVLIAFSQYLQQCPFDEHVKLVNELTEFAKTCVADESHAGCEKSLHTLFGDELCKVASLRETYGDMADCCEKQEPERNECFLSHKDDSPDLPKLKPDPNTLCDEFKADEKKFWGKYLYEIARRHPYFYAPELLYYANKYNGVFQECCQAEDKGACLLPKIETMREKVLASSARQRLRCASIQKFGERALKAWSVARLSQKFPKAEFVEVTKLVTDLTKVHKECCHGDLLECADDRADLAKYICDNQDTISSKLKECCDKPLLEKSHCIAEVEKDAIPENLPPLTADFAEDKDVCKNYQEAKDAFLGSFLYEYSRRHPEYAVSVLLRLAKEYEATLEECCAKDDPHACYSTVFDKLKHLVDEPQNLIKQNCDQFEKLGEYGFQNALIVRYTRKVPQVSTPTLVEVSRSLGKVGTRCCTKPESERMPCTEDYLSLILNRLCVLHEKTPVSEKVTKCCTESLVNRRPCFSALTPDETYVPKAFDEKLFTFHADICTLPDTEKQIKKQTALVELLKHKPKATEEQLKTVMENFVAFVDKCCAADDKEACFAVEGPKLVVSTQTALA

Row | SMILES | composite z-score [1] | composite Z-score [2] | composite z-score [3] | composite z-score [4] | composite z-score [5] | composite z-score [6] | composite z-score [7] | composite z-score [8] | composite z-score [9] | composite z-score [10]
1 | COc1ccc(C(=O)Nc2ccc(CN3C(=O)[C@]4(O[C@H](CC(=O)N(CCO)Cc5ccccc5)[C@@H]([Si](C)(C)c5ccc(OC)cc5)[C@@H]4C)c4ccccc43)cc2)cc1 | -0.622 | -0.21 (inactive) | -0.0288 | -0.193 | 0.541 | 1.58 | 1.62 | 1.35 | 1.18 | 0.905
2 | C=C(C(=O)CC[C@@H](OC(=O)c1ccccc1-c1ccccc1C(=O)O)c1cccc(OCCO)c1)C(C)C | -0.757 | -0.88 (inactive) | 0.107 | -0.0402 | 0.555 | 0.139 | 1.2 | 0.152 | 1.26 | -0.539
3 | C=CCNC(=O)[C@H]1[C@@H]2C(=O)O[C@@H](c3ccccc3)[C@@H](c3ccccc3)N2[C@@H](c2ccc(O)cc2)[C@]12C(=O)Nc1ccc(C#CCC(C(=O)OC)C(=O)OC)cc12 | 0.0574 | -0.209 (inactive) | -0.217 | 0.0098 | 0.649 | 1.23 | 0.877 | 0.421 | 0.952 | -0.273
4 | COC(=O)C(CC#Cc1ccc2c(c1)[C@]1(C(=O)N2)[C@H](C(=O)NC[C@H](O)c2ccccc2)[C@H]2C(=O)O[C@H](c3ccccc3)[C@H](c3ccccc3)N2[C@@H]1c1ccc(O)cc1)C(=O)OC | 0.41 | 1.05 (inactive) | -0.0932 | -0.126 | 0.683 | 0.84 | -0.177 | -0.165 | -0.275 | 0.188
5 | C=CC[C@H](O)c1ccc(O)c2ccccc12 | -0.491 | 0.579 (inactive) | 0.037 | -0.0904 | 0.421 | 1.63 | 0.0233 | 1.06 | 1.4 | 0.79
6 | COc1ccc([Si](C)(C)[C@@H]2[C@@H](CC(=O)N(CCO)Cc3ccccc3)O[C@]3(C(=O)N(Cc4cccc(I)c4)c4ccccc43)[C@H]2C)cc1 | -0.783 | 0.0089 (inactive) | 0.0522 | -0.0576 | 0.364 | 0.763 | 0.363 | 1.01 | 1.12 | 0.779
7 | COCCCNC(=O)[C@@]1(CCC(=O)OC(C)(C)C)N=C(c2ccc(OCCCO)cc2)O[C@H]1c1ccccc1 | 0.838 | 0.0999 (inactive) | 0.141 | -0.0237 | 0.696 | 2.94 | 0.584 | 0.748 | -0.864 | 0.525
8 | COCCOC(=O)N1C(=O)[C@@]2(c3ccccc31)[C@H](C(=O)Nc1nc3ccccc3s1)[C@H]1C(=O)O[C@H](c3ccccc3)[C@H](c3ccccc3)N1[C@@H]2c1ccccc1OCCO | 0.0171 | 0.0308 (inactive) | 0.291 | -0.0684 | 0.526 | 1.54 | 1.63 | 1.3 | 0.145 | 1.08
9 | CCCC1(C(=O)OC)C=C2C(=C(C(C)C)C(=O)C2C)CN1 (stereo not given) | 0.844 | 0.382 (inactive) | -0.0288 | 0.0788 | 0.0703 | 0.614 | 0.976 | -1.36 | -0.454 | -0.981
10 | CC1(C)OB(/C=C\CC(OC(=O)c2ccncc2)c2ccccc2)OC1(C)C (stereo not given) | 0.152 | 0.142 (inactive) | -0.0345 | -0.0464 | 0.918 | 0.677 | 0.953 | 0.426 | 0.381 | -0.305
11 | COc1ccc(NN2C(C(O)c3ccc(F)cc3)C=CC3C(=O)N(C4CCCCC4)C(=O)C32)cc1 (stereo not given) | 0.861 | -0.0189 (inactive) | 0.183 | -0.0161 | 0.649 | 1.39 | 0.0892 | 1.29 | -0.0299 | 1.13
12 | O=C1N(Cc2ccccc2)Cc2ccccc2C[C@@]12COC(c1ccc(OCCCO)cc1)=N2 | -0.0983 | 0.852 (inactive) | 0.133 | 0.12 | 0.461 | 2.08 | 0.4 | 1.22 | 0.303 | 0.864
13 | CC(C)(C)OC(=O)N1[C@@H](C=C(Br)Br)COC1(C)C | -0.121 | 0.274 (inactive) | 0.0522 | -0.104 | -0.0481 | 0.259 | 0.136 | 0.839 | 0.644 | 0.556
14 | CN1C(=O)C2C=CC(C(O)c3ccc(I)cc3)N(N(c3ccccc3)c3ccccc3)C2C1=O (stereo not given) | 0.626 | 0.263 (inactive) | -0.0328 | 0.0129 | 0.243 | 0.307 | 0.249 | -0.397 | 0.0635 | 0.326
15 | COc1ccc(-c2cc3c(c(CCc4ccccc4)n2)[Si](C(C)C)(C(C)C)O[C@H]3c2ccccc2)cn1 | -0.425 | -0.161 (inactive) | -0.0221 | -0.162 | -0.299 | -0.405 | 0.0028 | -0.605 | -0.315 | 0.571
16 | COc1ccc([Si](C)(C)[C@H]2[C@H](CC(=O)N3CCC[C@H]3CO)O[C@@]3(C(=O)N(Cc4cccc(N5CCCCC5=O)c4)c4ccccc43)[C@@H]2C)cc1 | 0.342 | 0.433 (inactive) | -0.318 | -0.161 | 0.462 | 1.83 | 0.648 | 1.31 | 1.19 | 1.13
17 | O=C(NCCN1CCOCC1)[C@@H]1c2ccccc2C(=O)N(CC23CC4CC(CC(C4)C2)C3)[C@H]1c1ccc(CO)cc1 | 0.974 | 0.864 (inactive) | 0.216 | 0.0129 | 0.642 | 2.17 | 0.522 | 1.3 | 0.0884 | 1.14
18 | COc1cccc(C)c1NC(=O)O[C@H]1[C@H](OC(=O)Nc2ccccc2)[C@@H](OC(=O)Nc2ccccc2)[C@@H](OC)O[C@@H]1CO | 0.541 | -0.376 (inactive) | 0.163 | -0.0811 | 0.461 | 2.66 | 0.665 | 1.29 | 0.174 | 1.08
19 | COCCOC(=O)N1C(=O)[C@@]2(c3cc(C#CC4=CCCCC4)ccc31)[C@H](C(=O)N1CCCCCCC1)[C@H]1C(=O)O[C@H](c3ccccc3)[C@H](c3ccccc3)N1[C@@H]2c1ccccc1OCCO | 0.321 | 0.496 (inactive) | 0.733 | 0.0596 | 0.522 | 1.58 | 1.2 | 1.3 | 0.6 | 1.11
20 | COCCOC(=O)N1C(=O)[C@@]2(c3cc(C#CCNC(N)=O)ccc31)[C@H](c1ccc(O)cc1)N1[C@H](c3ccccc3)[C@H](c3ccccc3)OC(=O)[C@H]1[C@@H]2C(=O)N1CCc2cc(OC)c(OC)cc2C1 | 0.397 | 0.443 (inactive) | 0.0962 | -0.0928 | 0.414 | 0.781 | -0.0347 | 1.21 | 0.431 | 0.764
21 | C=CCNC(=O)[C@H]1[C@@H]2C(=O)O[C@@H](c3ccccc3)[C@@H](c3ccccc3)N2[C@@H](c2ccc(OCCO)cc2)[C@]12C(=O)N(C(=O)OCCOC)c1ccc(C#CCC(C(=O)OC)C(=O)OC)cc12 | 0.738 | 0.245 (inactive) | 0.327 | 0.0654 | 0.702 | 2.67 | 1.44 | 1.16 | 0.6 | 1.12
22 | O=C1C2C=CC(C(O)C3CC=CCC3)N(Nc3ccc([N+](=O)[O-])cc3)C2C(=O)N1c1ccccc1 (stereo not given) | 0.82 | 0.626 (inactive) | 0.749 | 0.326 | 0.693 | 2.5 | 1.21 | 1.33 | 0.729 | 1.07

— PubChem BioAssay
